From the supplement of paper PMC9262897, “Low-cost anti-mycobacterial drug discovery using engineered E. coli” (Nature Communications, 2022)
Where a name gives a salt, the structure may show the parent alone. ± gives the standard deviation of the averaged measurements.

Columns and labels:
Assay in all cases: growth (OD600 after 10 h); higher = more growth (less inhibition)
[1] = tested on: E. coli TESEC Alr+ wild-type control; conditions: compound 0.1 mM; raw OD600 reference: median of DMSO wells 0.241, cell-free background 0.041
Experimental: (§1)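 TESEC Mtb Alr E. coli, or the Alr+ wild-type control, in 384-well plates with Prestwick library compounds at 0.1 mM and 1% DMSO, across arabinose induction levels of 1E3 to 1E7 nM. Growth is read as OD600 after 10 h at 37 °C in triplicate biological replicates.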

E. coli TESEC Mtb Alr [2] = conditions: compound 0.1 mM
Experimental: as §1

E. coli TESEC Mtb Asd = conditions: compound 0.1 mM
Experimental: (§2)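 TESEC E. coli strains in which the native enzyme is deleted and replaced by arabinose-inducible Mtb Asd, DapB, CysH or TrpD, each grown in its selective medium. Strains were screened against the Prestwick library at 0.1 mM and 1% DMSO in 384-well format at low and high arabinose induction. Growth is read as OD600 after 10 h in triplicate.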

E. coli TESEC Mtb DapB = conditions: compound 0.1 mM
Experimental: as §2

[3] = tested on: E. coli TESEC Alr+ wild-type control; conditions: compound 0.1 mM; raw OD600 reference: median of DMSO wells 0.49, cell-free background 0.052
Experimental: (§3)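 TESEC Mtb Alr E. coli (ΔaraC ΔtolC ΔentC Δalr ΔdadX, arabinose-inducible Mtb Alr) or the Alr+ wild-type control strain, grown in defined M9-fructose medium without D-alanine in 96-well plates with Prestwick library compounds at 0.1 mM and 1% DMSO. Low Alr induction is 0.1 µM arabinose and high induction is 10 mM arabinose.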

E. coli TESEC Mtb Alr [4] = conditions: compound 0.1 mM; remark: listed apart in the source
Experimental: as §3

[5] = arabinose 1000 nM, raw OD600 reference: median of DMSO wells 0.294, cell-free background 0.041
[6] = arabinose 10000 nM, raw OD600 reference: median of DMSO wells 0.264, cell-free background 0.041
[7] = arabinose 100000 nM, raw OD600 reference: median of DMSO wells 0.201, cell-free background 0.041
[8] = arabinose 1000000 nM, raw OD600 reference: median of DMSO wells 0.193, cell-free background 0.041
[9] = arabinose 10000000 nM, raw OD600 reference: median of DMSO wells 0.146, cell-free background 0.041
[10] = arabinose induction (level): High, raw OD600 reference: median of DMSO wells 0.331, cell-free background 0.041
[11] = arabinose induction (level): Low, raw OD600 reference: median of DMSO wells 0.417, cell-free background 0.041
[12] = arabinose induction (level): High, raw OD600 reference: median of DMSO wells […], cell-free background 0.041
[13] = arabinose induction (level): Low, raw OD600 reference: median of DMSO wells 0.227, cell-free background 0.041
[14] = arabinose 100 nM, raw OD600 reference: median of DMSO wells 0.413, cell-free background 0.052
[15] = arabinose 10000000 nM, raw OD600 reference: median of DMSO wells […], cell-free background 0.052

Compound | growth [1] | growth (E. coli TESEC Mtb Alr [2]; [5]) | growth (E. coli TESEC Mtb Alr [2]; [6]) | growth (E. coli TESEC Mtb Alr [2]; [7]) | growth (E. coli TESEC Mtb Alr [2]; [8]) | growth (E. coli TESEC Mtb Alr [2]; [9]) | growth (E. coli TESEC Mtb Asd; [10]) | growth (E. coli TESEC Mtb Asd; [11]) | growth (E. coli TESEC Mtb DapB; [12]) | growth (E. coli TESEC Mtb DapB; [13]) | growth [3] | growth (E. coli TESEC Mtb Alr [4]; [14]) | growth (E. coli TESEC Mtb Alr [4]; [15])
CC1CCc2cc(F)cc3c(=O)c(C(=O)O)cn1c23 (centres undefined) [Flumequine] | 0.0491 ± 0.00083 | 0.04537 ± 0.00031 | 0.0396 ± 0.00065 | 0.0452 ± 0.0012 | 0.0416 ± 0.0004 | 0.04987 ± 0.00029 | 0.059 ± 0.0029 | 0.0732 ± 0.0099 | 0.0826 ± 0.0024 | 0.0692 ± 0.0075 | 0.0527 ± 0.00046 | 0.0543 ± 0.0034 | 0.05097 ± 0.00047
O=C(O)CNC(=O)C(CS)Cc1ccccc1 (centres undefined) [Thiorphan] | 0.26 ± 0.0069 | 0.305 ± 0.013 | 0.2568 ± 0.0017 | 0.252 ± 0.037 | 0.172 ± 0.003 | 0.167 ± 0.0089 | 0.3 ± 0.069 | 0.382 ± 0.034 | 0.202 ± 0.019 | 0.236 ± 0.019 | 0.475 ± 0.036 | 0.409 ± 0.0074 | 0.348 ± 0.021
O=C(Cn1ccnc1[N+](=O)[O-])NCCO [Etanidazole] | 0.2444 ± 0.00084 | 0.306 ± 0.015 | 0.258 ± 0.0028 | 0.213 ± 0.0053 | 0.178 ± 0.0091 | 0.138 ± 0.0056 | 0.318 ± 0.027 | 0.423 ± 0.0082 | 0.202 ± 0.006 | 0.232 ± 0.0081 | 0.471 ± 0.019 | 0.406 ± 0.012 | 0.358 ± 0.016
C[C@@H](O)[C@H]1C(=O)N2C(C(=O)O)=C(S[C@@H]3CN[C@H](C(=O)N(C)C)C3)[C@H](C)[C@H]12 [Meropenem] | 0.0404 ± 0.00057 | 0.0418 ± 0.0014 | 0.0448 ± 0.0059 | 0.0523 ± 0.0007 | 0.0817 ± 0.0057 | 0.0962 ± 0.003 | 0.138 ± 0.0038 | 0.0552 ± 0.0001 | 0.135 ± 0.0089 | 0.169 ± 0.013 | 0.0604 ± 0.0014 | 0.04557 ± 0.00025 | 0.0882 ± 0.013
Cc1ccc(N(CC2=NCCN2)c2cccc(O)c2)cc1 [Phentolamine hydrochloride] | 0.219 ± 0.0053 | 0.287 ± 0.0088 | 0.27 ± 0.0075 | 0.2 ± 0.0085 | 0.173 ± 0.0079 | 0.161 ± 0.0026 | 0.252 ± 0.065 | 0.377 ± 0.048 | 0.193 ± 0.019 | 0.252 ± 0.024 | 0.452 ± 0.0089 | 0.411 ± 0.019 | 0.352 ± 0.026
O=C(O)CCc1nc(-c2ccccc2)c(-c2ccccc2)o1 [Oxaprozin] | 0.143 ± 0.0053 | 0.169 ± 0.0038 | 0.206 ± 0.0029 | 0.102 ± 0.0063 | 0.0905 ± 0.0025 | 0.0775 ± 0.0013 | 0.223 ± 0.022 | 0.165 ± 0.0041 | 0.139 ± 0.0021 | 0.152 ± 0.0088 | 0.381 ± 0.039 | 0.3746 ± 0.0018 | 0.128 ± 0.0076
CCOC1O[C@H]([C@@H](COCc2ccccc2)OCc2ccccc2)[C@H](OCc2ccccc2)[C@H]1O (some centres undefined) [Tribenoside] | 0.23 ± 0.005 | 0.29 ± 0.008 | 0.255 ± 0.015 | 0.148 ± 0.0075 | 0.0915 ± 0.0035 | 0.154 ± 0.0022 | 0.214 ± 0.023 | 0.199 ± 0.015 | 0.155 ± 0.0039 | 0.155 ± 0.016 | 0.374 ± 0.015 | 0.378 ± 0.0058 | 0.0944 ± 0.017
CC(=O)NCCCS(=O)(=O)O [Acamprosate calcium] | 0.233 ± 0.004 | 0.2868 ± 0.0017 | 0.242 ± 0.0043 | 0.202 ± 0.026 | 0.1706 ± 0.0011 | 0.142 ± 0.0039 | 0.259 ± 0.079 | 0.309 ± 0.033 | 0.212 ± 0.031 | 0.229 ± 0.028 | 0.472 ± 0.035 | 0.409 ± 0.01 | 0.35 ± 0.025
